From PubChem BioAssay (EPA / NIEHS)
Activity calls are given as the source filed them. The calls were made as follows: active = hit-call score of the fitted dose curve at least 0.9, where 1 is the maximum; inactive = score below 0.9.

What was measured:
Conditions in all cases: mRNA level, 48 h; actives raise or lower the signal
[1] = read-out: Heat shock 70 kDa protein 1 (HSPA1A), gene 3303; experiment: LTEA_HepaRG_HSPA1A: Life Technologies and Expression Analysis (LTEA) Assay for Heat shock 70 kDa protein 1 (HSPA1A) using HepaRG (AID 2283502)
Procedure, shortened: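 Cells were plated and cultured for 48 h, then switched to serum-free induction medium. Chemicals were added at eight half-log concentrations up to 100 uM for 48 h. RNA was then isolated and HSPA1A measured by qRT-PCR with bidirectional curve fitting against DMSO.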

[2] = read-out: Hypoxia-inducible factor 1-alpha (Homo sapiens) (UniProt Q16665); experiment: LTEA_HepaRG_HIF1A: Life Technologies and Expression Analysis (LTEA) Assay for Hypoxia-inducible factor 1 (HIF1A) Trancription factor using HepaRG (AID 2283503)
Procedure, shortened: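 HIF1A transcript level read by qRT-PCR (ACTB, GAPDH, POLR2A normalization) after 48 h chemical exposure of HepaRG cultures. Eight half-log concentrations, top 100 uM, 0.5% DMSO vehicle, duplicates; bidirectional curve fit against DMSO baseline.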

[3] = read-out: 3-Hydroxy-3-Methylglutaryl-CoA Synthase 2 (HMGCS2), HMGCS2 (gene 3158); experiment: LTEA_HepaRG_HMGCS2: Life Technologies and Expression Analysis (LTEA) Assay for 3-Hydroxy-3-Methylglutaryl-CoA Synthase 2 (HMGCS2) using HepaRG (AID 2283504)
Procedure, shortened: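 Differentiated human HepaRG cells were exposed in duplicate for 48 h in serum-free induction medium to eight concentrations (top 100 uM, half-log steps, 0.5% DMSO). HMGCS2 mRNA was quantified by TaqMan qRT-PCR, normalised to ACTB, GAPDH and POLR2A, then fitted bidirectionally against DMSO.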

[4] = read-out: HGF (gene 3082); experiment: LTEA_HepaRG_HGF: Life Technologies and Expression Analysis (LTEA) Assay for Hepatocyte Growth Facto (HGF) using HepaRG (AID 2283505)
Procedure, shortened: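 Differentiated human HepaRG cells in serum-free induction medium were exposed in duplicate for 48 h to eight concentrations (top 100 uM, half-log steps, 0.5% DMSO). HGF mRNA was quantified by qRT-PCR, normalized to ACTB, GAPDH and POLR2A.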

[5] = read-out: Insulin Like Growth Factor 1 (IGF1), IGF1 (gene 3479); experiment: LTEA_HepaRG_IGF1: Life Technologies and Expression Analysis (LTEA) Assay for Insulin Like Growth Factor 1 (IGF1) using HepaRG (AID 2283506)
Procedure, shortened: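 Cells are thawed, plated and cultured 48 h, then exposed in duplicate to chemical (highest 100 uM, half-log steps, 0.5% DMSO) for another 48 h. Total RNA is analysed by Fluidigm qRT-PCR for IGF1 expression relative to vehicle.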

[6] = read-out: Intercellular Adhesion Molecule 1 (ICAM1), ICAM1 (gene 3383); experiment: LTEA_HepaRG_ICAM1: Life Technologies and Expression Analysis (LTEA) Assay for Intercellular Adhesion Molecule 1 (ICAM1) using HepaRG (AID 2283507)
Procedure, shortened: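 Differentiated HepaRG cells in serum-free induction medium were exposed in duplicate for 48 h to eight half-log concentrations up to 100 uM in 0.5% DMSO. Transcript levels were measured by qRT-PCR normalized to ACTB, GAPDH and POLR2A; bidirectional fits relative to DMSO.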

[7] = read-out: Interleukin 6 (IL6), IL6 (gene 3569); experiment: LTEA_HepaRG_IL6: Life Technologies and Expression Analysis (LTEA) Assay for Interleukin 6 (IL6) using HepaRG (AID 2283509)
Procedure, shortened: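 qRT-PCR read-out of IL6 transcript, normalized to three housekeeping genes, after 48 h chemical exposure of HepaRG cells; 8-point half-log series, top 100 uM, 0.5% DMSO vehicle. Bidirectional curve fitting against DMSO baseline.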

[8] = read-out: Interleukin 6 Receptor (IL6R), IL6R (gene 3570); experiment: LTEA_HepaRG_IL6R: Life Technologies and Expression Analysis (LTEA) Assay for Interleukin 6 Receptor (IL6R) using HepaRG (AID 2283510);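 as to AC50: TaqMan qRT-PCR signal normalized to ACTB GAPDH and POLR2A housekeeping genes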
Procedure, shortened: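 Cells were thawed, plated and cultured 48 h, then medium was changed to serum-free induction medium. Chemicals were added in duplicate (100 uM top, half-log steps, 0.5% DMSO) for 48 h. Lysates were analyzed by qRT-PCR for IL6R expression.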

[9] = read-out: Potassium channel subfamily K member 1 (KCNK1), KCNK1 (gene 3775); experiment: LTEA_HepaRG_KCNK1: Life Technologies and Expression Analysis (LTEA) Assay for Potassium channel subfamily K member 1 (KCNK1) using HepaRG (AID 2283511)
Procedure, shortened: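 HepaRG, 48 h exposure, 8-pt half-log series top 100 uM, 0.5% DMSO vehicle, duplicates. Readout: KCNK1 transcript by qRT-PCR (Fluidigm array), housekeeping-normalized; bidirectional curve fit relative to DMSO baseline.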

[10] = read-out: Keratin 19 (KRT19), KRT19 (gene 3880); experiment: LTEA_HepaRG_KRT19: Life Technologies and Expression Analysis (LTEA) Assay for Keratin 19 (KRT19) using HepaRG (AID 2283512)
Procedure, shortened: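 Differentiated human HepaRG cells, plated 48 h, were exposed in duplicate for 48 h in serum-free induction medium to eight half-log concentrations up to 100 uM in 0.5% DMSO. KRT19 mRNA was quantified by qRT-PCR, normalized to ACTB, GAPDH and POLR2A, and fitted bidirectionally versus DMSO.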

[11] = read-out: JUN Transcription Factor, JUN (gene 3725); experiment: LTEA_HepaRG_JUN: Life Technologies and Expression Analysis (LTEA) Assay for JUN Transcription Factor using HepaRG (AID 2283513)
Procedure, shortened: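 Read-out is JUN transcript level by TaqMan qRT-PCR, normalized to ACTB, GAPDH and POLR2A, after 48 h chemical treatment of HepaRG cells. Concentration-response spanned eight half-log points up to 100 uM in 0.5% DMSO.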

[12] = read-out: Lipase C (LIPC), LIPC (gene 3990); experiment: LTEA_HepaRG_LIPC: Life Technologies and Expression Analysis (LTEA) Assay for Lipase C (LIPC) using HepaRG (AID 2283514)
Procedure, shortened: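 HepaRG, 48 h exposure, 8-pt half-log series from 100 uM in 0.5% DMSO, duplicates. Readout: LIPC mRNA by Fluidigm qRT-PCR, housekeeping-normalized (ACTB/GAPDH/POLR2A). Gain or loss fitted bidirectionally against DMSO baseline.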

[13] = read-out: Lipoprotein lipase (LPL), LPL (gene 4023); experiment: LTEA_HepaRG_LPL: Life Technologies and Expression Analysis (LTEA) Assay for Lipoprotein lipase (LPL) using HepaRG (AID 2283515)
Procedure, shortened: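 HepaRG, 48 h exposure, 8-pt half-log dilutions from 100 uM, 0.5% DMSO vehicle, duplicates; qRT-PCR (Fluidigm array) of LPL mRNA vs housekeeping genes; bidirectional curve fit relative to DMSO baseline.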

[14] = read-out: MicroRNA 122 (MIR122), gene 406906; experiment: LTEA_HepaRG_MIR122: Life Technologies and Expression Analysis (LTEA) Assay for MicroRNA 122 (MIR122) using HepaRG (AID 2283516); also: the transcript read is the microRNA miR-122
Procedure, shortened: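 Human liver HepaRG cultures receive test chemicals for 48 h at eight half-log concentrations from 100 uM. Expression is quantified by qRT-PCR with ACTB/GAPDH/POLR2A normalization and fitted bidirectionally against 0.5% DMSO.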

[15] = read-out: matrix metalloproteinase-10 (MMP10), MMP10 (gene 4319); experiment: LTEA_HepaRG_MMP10: Life Technologies and Expression Analysis (LTEA) Assay for matrix metalloproteinase-10 (MMP10) using HepaRG (AID 2283517)
Procedure, shortened: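 Transcript levels come from Fluidigm qRT-PCR normalized to three housekeeping genes, with curves fitted bidirectionally against 0.5% DMSO. Human HepaRG cells were dosed for 48 hours at concentrations up to 100 uM.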

[16] = read-out: MYC, MYC (gene 4609); experiment: LTEA_HepaRG_MYC: Life Technologies and Expression Analysis (LTEA) Assay for MYC using HepaRG (AID 2283518)
Procedure, shortened: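 Differentiated human HepaRG cells, plated 48 h then switched to serum-free induction medium, were exposed in duplicate for 48 h to 8-point half-log series up to 100 uM in 0.5% DMSO. MYC mRNA measured by qRT-PCR, normalized to ACTB/GAPDH/POLR2A.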

[17] = read-out: matrix metalloproteinase-3 (MMP3), MMP3 (gene 4314); experiment: LTEA_HepaRG_MMP3: Life Technologies and Expression Analysis (LTEA) Assay for matrix metalloproteinase-3 (MMP3) using HepaRG (AID 2283519)
Procedure, shortened: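 qRT-PCR read-out of MMP3 mRNA (normalised to three housekeeping genes) in HepaRG liver cells after 48 h chemical exposure; 8-point half-log series, top 100 uM, 0.5% DMSO vehicle. Bidirectional curve fitting against DMSO baseline.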

[18] = read-out: Paternally Expressed 10 (PEG10), PEG10 (gene 23089); experiment: LTEA_HepaRG_PEG10: Life Technologies and Expression Analysis (LTEA) Assay for Paternally Expressed 10 (PEG10) using HepaRG (AID 2283520);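 as to AC50: PEG10 transcript by qRT-PCR normalised to ACTB GAPDH and POLR2A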
Procedure, shortened: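 Human HepaRG cultures are dosed for 48 h across an eight-point half-log series starting at 100 uM, with 0.5% DMSO as vehicle and baseline. Gain or loss of PEG10 transcript is measured by qRT-PCR and fitted in both directions.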

[19] = read-out: Nuclear factor NF-kappa-B p105 subunit (Homo sapiens) (UniProt P19838); experiment: LTEA_HepaRG_NFKB1: Life Technologies and Expression Analysis (LTEA) Assay for Nuclear Factor Kappa B Subunit 1 (NFKB1) using HepaRG (AID 2283521)
Procedure, shortened: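 NFKB1 transcript was measured by TaqMan qRT-PCR on Fluidigm arrays, normalised to three housekeeping genes and fitted in both directions against 0.5% DMSO. HepaRG cells were dosed in duplicate for 48 h in serum-free induction medium, eight half-log steps from 100 uM.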

[20] = read-out: Insulin-like growth factor-binding protein 1 (IGFBP1), IGFBP1 (gene 3484); experiment: LTEA_HepaRG_IGFBP1: Life Technologies and Expression Analysis (LTEA) Assay for Insulin-like growth factor-binding protein 1 (IGFBP1) using HepaRG (AID 2283508)
Procedure, shortened: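 Differentiated human HepaRG cells in serum-free induction medium were exposed in duplicate for 48 h to eight concentrations, top 100 uM with half-log dilutions, in 0.5% DMSO. Transcript levels came from qRT-PCR normalised to ACTB, GAPDH and POLR2A, fitted bidirectionally against DMSO.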

Measured: AC50

Chain of Hypoxia-inducible factor 1-alpha (Homo sapiens) (Q16665 whole entry, looked up): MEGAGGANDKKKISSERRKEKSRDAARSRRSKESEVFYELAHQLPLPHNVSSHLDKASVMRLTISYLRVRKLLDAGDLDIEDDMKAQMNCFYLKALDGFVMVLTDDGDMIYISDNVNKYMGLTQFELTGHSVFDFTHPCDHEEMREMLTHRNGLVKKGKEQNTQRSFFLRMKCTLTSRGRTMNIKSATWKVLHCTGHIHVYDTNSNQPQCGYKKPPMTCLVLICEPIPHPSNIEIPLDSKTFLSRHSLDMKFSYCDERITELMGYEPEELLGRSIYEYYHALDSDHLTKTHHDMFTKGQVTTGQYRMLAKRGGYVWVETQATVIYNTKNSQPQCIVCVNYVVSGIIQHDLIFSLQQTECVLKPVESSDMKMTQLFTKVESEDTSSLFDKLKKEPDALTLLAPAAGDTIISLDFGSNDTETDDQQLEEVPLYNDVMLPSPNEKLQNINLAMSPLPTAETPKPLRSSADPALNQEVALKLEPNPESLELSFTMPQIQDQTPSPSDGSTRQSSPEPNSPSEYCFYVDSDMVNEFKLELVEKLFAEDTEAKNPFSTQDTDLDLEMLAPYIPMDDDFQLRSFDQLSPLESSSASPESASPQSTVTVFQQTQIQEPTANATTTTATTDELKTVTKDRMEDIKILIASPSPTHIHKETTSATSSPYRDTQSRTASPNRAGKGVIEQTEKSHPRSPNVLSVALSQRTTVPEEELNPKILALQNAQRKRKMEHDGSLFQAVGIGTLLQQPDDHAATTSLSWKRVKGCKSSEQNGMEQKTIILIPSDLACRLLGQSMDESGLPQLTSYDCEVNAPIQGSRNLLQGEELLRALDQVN
Chain of Nuclear factor NF-kappa-B p105 subunit (Homo sapiens) (P19838 whole entry, looked up): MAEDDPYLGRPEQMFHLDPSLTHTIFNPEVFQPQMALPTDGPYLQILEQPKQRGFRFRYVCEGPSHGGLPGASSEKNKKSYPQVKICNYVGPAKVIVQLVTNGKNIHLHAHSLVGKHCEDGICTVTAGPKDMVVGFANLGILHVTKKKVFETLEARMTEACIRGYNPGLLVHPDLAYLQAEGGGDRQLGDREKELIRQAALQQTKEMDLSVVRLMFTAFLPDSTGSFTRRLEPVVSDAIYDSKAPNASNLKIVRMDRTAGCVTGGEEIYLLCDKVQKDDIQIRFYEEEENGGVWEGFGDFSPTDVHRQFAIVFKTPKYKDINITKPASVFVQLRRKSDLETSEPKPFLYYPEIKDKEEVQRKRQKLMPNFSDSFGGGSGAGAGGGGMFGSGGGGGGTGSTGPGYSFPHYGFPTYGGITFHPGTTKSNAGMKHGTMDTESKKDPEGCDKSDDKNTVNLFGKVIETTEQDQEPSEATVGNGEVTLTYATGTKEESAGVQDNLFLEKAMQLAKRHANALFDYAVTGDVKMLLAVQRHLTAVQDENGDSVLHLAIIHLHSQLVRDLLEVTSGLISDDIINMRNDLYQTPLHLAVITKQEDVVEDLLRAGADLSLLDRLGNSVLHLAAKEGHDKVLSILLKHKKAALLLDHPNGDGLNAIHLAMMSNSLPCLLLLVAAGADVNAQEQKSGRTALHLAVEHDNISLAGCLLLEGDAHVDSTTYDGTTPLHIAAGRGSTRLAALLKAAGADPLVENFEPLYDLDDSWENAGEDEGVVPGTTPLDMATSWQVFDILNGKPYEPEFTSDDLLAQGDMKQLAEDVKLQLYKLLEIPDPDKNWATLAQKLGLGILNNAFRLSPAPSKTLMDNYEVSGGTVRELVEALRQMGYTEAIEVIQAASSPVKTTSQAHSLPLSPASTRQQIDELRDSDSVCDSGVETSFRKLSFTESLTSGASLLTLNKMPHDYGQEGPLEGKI

COc1cccc([C@H](O)C2CCN(CCc3ccc(F)cc3)CC2)c1OC
active: [10] 15.3 µM | [13] 71.6 µM | [18] 9.92 µM
not listed: [20]
inactive: all other assays above

Clc1cc(Cl)c2c(c1)N=C1CCCCCN1C2
active: [5] 5.03 µM
not listed: [20]
inactive: all other assays above

CC(C)(c1cc(Br)c(O)c(Br)c1)c1cc(Br)c(O)c(Br)c1
active: [1] 88.6 µM | [2] 74 µM | [3] 89.2 µM | [5] 77 µM | [6] 74.5 µM | [7] 75.5 µM | [11] 94.7 µM | [13] 84.5 µM | [16] 89.5 µM
not listed: [20]
inactive: all other assays above

CC1=CC(=O)/C(=C(/C)O)C(=O)O1
not listed: [19]
inactive: all other assays above

O=C1c2ccccc2C(=O)N1CCc1noc(-c2ccc(CN3CCCCCC3)s2)n1
active: [13] 20.7 µM | [18] 42.2 µM
not listed: [20]
inactive: all other assays above

CC(C)(C)c1cc(/C=C2\SC(N)=NC2=O)cc(C(C)(C)C)c1O
active: [2] 68.8 µM | [3] 50 µM | [4] 24.5 µM | [5] 93.3 µM | [20] 85.1 µM | [7] 29.8 µM | [11] 66.6 µM | [14] 94.3 µM | [15] 49.9 µM | [16] 28.9 µM | [17] 3.52 µM | [19] 93.6 µM
inactive: [1] | [8] | [9] | [10] | [12] | [13] | [18]

O=C1CCC(C2CCCCC2)CC1
not listed: [20]
inactive: all other assays above

Cc1oc2c(NC(=O)c3c(Cl)cccc3Cl)cccc2c1C(C)(C)O
inactive: [2] | [11] | [17]
active: [1] 79.6 µM | [3] 52.8 µM | [4] 85.7 µM | [5] 28.6 µM | [20] 37.8 µM | [7] 66.2 µM | [8] 23.8 µM | [9] 43.6 µM | [10] 50 µM | [12] 37.6 µM | [13] 14 µM | [14] 38.6 µM | [15] 70.8 µM | [16] 50 µM | [18] 3.27 µM

CC[C@@H]1C[C@H](N(Cc2cc(C(F)(F)F)cc(C(F)(F)F)c2)C(C)=O)c2cc(C(F)(F)F)ccc2N1C(=O)OC(C)C
active: [5] 5.09 µM | [18] 11.6 µM
inactive: all other assays above

Oc1ccc2ccccc2c1
not listed: [6]
inactive: all other assays above

O=C(O)Cn1c(=O)n(Cc2ccc(Br)cc2F)c(=O)c2ccc(Cl)cc21
active: [10] 50 µM | [13] 9.92 µM
inactive: all other assays above
